Results as given in the supplement of paper PMC6555819.

Columns and labels:
Test in all cases: PBM binding z-score (relative to random genomic background probes); higher = stronger binding; sequences stand for … in GC…GCGATTGACAGCGTAGAATGAAGG
[1] = tested on: RARb homodimer (NR concentration 270 nM)
Procedure, shortened: (§1)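 Ligand-free nuclear receptor dimers were applied to custom Agilent 4×180K protein-binding microarrays whose double-stranded probes carried direct-repeat seeds, single-nucleotide variants, half-site ablations and random human genomic background sequences in 34-nt variable regions. Incubation lasted 1 h. Binding z-scores were computed against the random background probes from regression-normalized fluorescence.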

[2] = tested on: RARg:RXRa (NR concentration 270 nM, RXRa partner concentration 90 nM)
Procedure, shortened: as §1

[3] = tested on: RARg homodimer (NR concentration 270 nM)
Procedure, shortened: as §1

[4] = tested on: RXRa DBDmut IVT, anti-RXR (DBD mutation: RXRa K156A/R161A, NR concentration 90 nM)
Procedure, shortened: as §1

[5] = tested on: RXRa homodimer (NR concentration 180 nM)
Procedure, shortened: as §1

[6] = tested on: THRa:RXRa (NR concentration 90 nM, RXRa partner concentration 90 nM)
Procedure, shortened: as §1

[7] = tested on: THRa homodimer (NR concentration 90 nM)
Procedure, shortened: as §1

[8] = tested on: VDR homodimer (NR concentration 270 nM)
Procedure, shortened: as §1

Sequence	PBM binding z-score [1]	PBM binding z-score [2]	PBM binding z-score [3]	PBM binding z-score [4]	PBM binding z-score [5]	PBM binding z-score [6]	PBM binding z-score [7]	PBM binding z-score [8]
ATCGAAAGGTCGAGGTGATTATAGAGAAAGGGAA	2.72	4.24	4.23	0.927	4.29	2.54	0.338	0.821
CCTGCTAGGTCCATGGTCAGCTAAAGCAGCTCGC	0.248	-0.442	-0.195	1.19	-0.603	-0.287	-0.629	0.0229
CCGGGTAGGTTATGGGGCATTCAGGCAACGGTGA	1.1	0.906	0.708	-1.46	0.781	0.806	0.313	0.138
TCTCGGAGGACACGAAGGTCAGAACTTTCCAGAG	3.24	2.59	3.24	1.26	1.51	2.69	1.15	1.45
GCTTACGGGTCTAAGGTTATAGCATGAATAGAAT	0.97	0.869	0.598	1.27	1.46	2.16	1.21	1.04
CAAACTAGGTCACCGGAAGGTCAATGTCCGCATG	5.62	8.18	7.34	2.27	5.58	4.36	2.94	3.01
CCAGACAGGTGACAGGTAACTCAGTCTGGTACGC	0.331	0.209	0.537	-0.242	0.665	0.126	-0.089	-0.0347
AGTCAAAGTTCACTAAGTAACGTAAGATTCAGCT	3.31	4.63	5.16	4.1	3.9	1.55	-0.0534	3.4
GTTGCTAGGTCAGGTTGGTCAGCTAACGGGTACG	3.23	2.74	4.18	0.0427	1.4	2.02	1.06	0.821
TAGCCTAGGTCAGGTCGGGCCAGTATACGCTATA	2.67	2.95	4.12	-0.81	1.62	3.92	0.761	0.0294
CCTTACCGGTCACTGACAGGTTATAGCATTTGGA	2.7	3.19	3.15	0.586	1.2	1	0.662	0.617
CTCGCAAGGTCGTGCTCAGGTGAGTATACCAAAC	1.7	3.26	2.14	2.15	2.52	3.63	1.6	1.22
CCTAGTTGGTCCGGAGGTCACACACCGGATATGA	3.85	4.35	3.68	0.525	4.56	3.62	2.86	2.79
GCTGCTAGGTCAACAGATGGTCAGCTAAAGCTCG	2.83	4.81	4.85	1.22	2.42	2.56	0.465	0.00157
TCTTGTAGATGAAAGGTTAAGAAAGCCGAAGCCT	1.17	1.2	0.987	1.1	2.39	0.806	-0.431	-0.24
ATATGTAGTTTACATCCGGGTCATTCAGGCTATG	2.34	1.83	1.44	1.58	2.1	3.2	2.74	2.82
GCGGACAGGTGAAACGCAGGTAACTCAGGGTGGC	0.239	1.13	0.717	-0.341	0.426	1.41	-0.55	-0.834
GCAGACAGGTGAAACGCAGGCAACTCAGGGTGGC	-0.0684	0.39	0.237	-0.513	0.435	0.404	-0.656	-0.588
TAGCCTAGGTCATTGGGCCATTATAGTACGCATC	3.07	4.19	4.28	1.85	2.96	3.07	1.24	1.44

Sequence	PBM binding z-score [1]	PBM binding z-score [2]	PBM binding z-score [3]	PBM binding z-score [4]	PBM binding z-score [5]	PBM binding z-score [6]	PBM binding z-score [7]	PBM binding z-score [8]
ATCGAAAGGTCGAACGTGAGTATACCCACCCGAA	2.3	3.98	3.79	1.83	4.08	1.89	-0.12	0.989
TCATATAGGCAAACAGGTGAAAGTCCGTAAGTTA	0.521	0.00145	0.112	1.26	0.527	0.197	0.185	0.251
CGAACTAGGTCAGAACAGGACCGTGAAGGATGAT	1.66	2.43	3.01	0.494	1.17	1.56	-0.264	-0.342
GCTGCTAGGTCTGGTTGGTCAGCTAACGGGTACG	0.178	-0.569	-0.564	-0.198	-0.753	-0.722	-0.243	-0.214
GCTCGGAGGACAAAGTCAGAGCTTTGTCCGTAGA	-0.0434	-0.436	-0.0287	-0.569	-0.989	0.05	-0.629	-0.348
CCGAGTAGGTTATGGGGCATTCCGGCAACGGTGA	1	0.266	0.307	-0.402	0.465	0.0973	0.142	0.147
TCATATAGGTAAGTGCTAGGTGAAAGTCCGATCT	0.823	0.114	0.186	1.23	0.629	0.873	0.473	0.173
TCTAGTTGATCACGGAGGTCACACACGACGGGTA	3.89	4.17	3.92	0.917	4.56	3.52	2.48	2.18
GCATATAGGTAATATAAGGTGAAAGTCCGATTGT	0.859	0.463	0.731	0.683	1.07	4.5	2.32	0.0802
TAGCCTAGGTCATTCAGGGGCCAGTCTAGAAAGC	3.1	5.97	4.33	1.66	2.98	3.27	0.478	1.43
GCTGCTAGGTCAACTTATGGTCAGCTAAAGCTCG	3.76	5.26	5.44	1.75	3.1	3.33	1.45	0.364
TGAATGAGGTTAAAGATCAGGGCACGTGGCGTCG	1.91	2.84	1.59	0.869	3.95	3.35	1.32	1.03
TCATGTAGGTAAAGGTGAAAGTCGAACGATATGA	1.61	1.69	1.37	0.705	1.91	1.28	0.0244	0.443
TCATACAGGTAAAAGGTGAAAGTCGGTGTGGTAA	2.02	2.07	1.09	1.58	3.18	1.81	0.619	0.324
CCTGCTAGGTCATGGTCAGCTCATCTACAGTATG	3.46	3.88	4.57	1.95	2.65	3.24	1.26	0.458
GCTAGTTGGTCAGTAAAAGGTCCCACACCGGTCG	1.08	0.163	0.286	-0.751	-0.112	-0.281	-0.0359	-0.387
CCTCGGAGGGCAACAGGAGGTCAGAGCTGCCAGA	3.73	5.71	4.23	0.315	3.16	3.26	0.313	1.22
GCTCGGATGACAAGGTCAGAGCTTTGTCCGTAGA	2.57	2.42	2.02	0.22	2.15	2.5	1.09	0.292
TCTAGCAGGCCAGAGGGTCACTCACGAGGTACGG	2.69	2.68	2.14	0.0334	2.44	1.61	0.0798	0.852

Sequence	PBM binding z-score [1]	PBM binding z-score [2]	PBM binding z-score [3]	PBM binding z-score [4]	PBM binding z-score [5]	PBM binding z-score [6]	PBM binding z-score [7]	PBM binding z-score [8]
ACTATTAGTTGACTTAGGGCAAGCGATACGACGC	0.617	0.671	0.684	0.657	0.682	0.91	-0.0225	0.0582
TCTTGTAGATCAACAGGAGGTAAAGAAAGATCGA	-0.473	0.0301	-0.00391	0.122	0.423	0.237	-0.482	-0.385
AGAATGAGGTTATTAAGATCAGGGGATTGCGGTC	0.919	1.03	0.573	1.97	1.49	2	0.811	1.35
ATATCTAGGTAACAAGTTCAGTGAAAGAGAGGAC	1.93	1.25	1.51	1.36	1.03	1.49	0.951	2.85
CGTCAAAGTTCAAGGTAGCGTAACAGAAAGCAGC	3.9	5.41	6.34	4.38	4.84	2.19	0.191	3.11
TGTCAAAGTTTAAAGGTAACGTAAGTATCCACAC	1.36	2.26	1.75	1.11	2.1	1.99	-0.137	0.446
CCTAGTTGGTCAAGAGGTCACACACCGGATATGA	5.08	6.18	5.31	1.37	6.37	4.15	2.75	3.07
CCTTACGGGTCAAGGTTTTAGCACGGGTGGTACG	3.11	4.62	4.4	0.499	5.16	2.51	0.113	0.742
AGTACGAGGGCACGCTGAGTTGATAGCAGAGTAG	1.41	2.07	2.38	2.3	1.2	1.92	0.295	2.17
ATCTCTAGGTAACAAGTTCAGTGTAAGAGAGGAC	1.94	1.5	1.49	1.15	0.874	1.8	0.989	2.99
ATCTCTAGGTAAAGTACAGTGAAAGATCGATAGA	0.302	0.498	0.733	0.55	0.366	0.609	0.162	0.488
CCGACTGGAGCAGAAAGGTTACCATACCATCCGG	2.03	1.32	0.946	-0.179	1.8	0.977	-0.2	0.282
TATACAGGGTCAATGGCCAGAGTACGAATGTCGA	3.21	5	4.73	2.43	5.41	3.22	0.631	2.79
CAAACTAGGTTAAAGGTCAAAGTCGAGCCAACCA	4.47	7.04	5.43	2.13	8.81	3.85	0.829	2.96
GCGACTGGGGCATCAGCAGTTTACCATAACTTAA	0.541	0.124	0.341	0.507	0.0851	0.0532	-0.343	0.258
CGTCCAAGCTCAAAGGTCAGTGAAGAGATGACGG	4.4	4.58	5.11	0.306	4.05	2.33	0.0443	0.215
TCTAGTAGATCAACAGGAGGTTAAGAAAGATCGA	0.413	0.662	0.244	0.766	0.901	0.727	-0.505	0.097
ATCGAAAGGTCGAAGTTGAGTATACCCACCCGAA	2.55	4.07	3.83	1.9	4.79	2.01	-0.00538	1.02
TCTTGTAGATCAAAAGGAGGTTAAGAAAGATCGA	0.201	0.79	0.0979	0.622	1.17	1.09	-0.613	0.16
